Inconclusive results are not listed. Entries that show only a call come without a potency. Active and inactive are the calls of the source. Unless noted, calls follow the shape of the full dose curve.
Potency is read from the fitted curve at half-maximal effect.

Nucleoprotein (Lymphocytic choriomeningitis virus (strain Armstrong)), sequence (P09992 whole entry, looked up): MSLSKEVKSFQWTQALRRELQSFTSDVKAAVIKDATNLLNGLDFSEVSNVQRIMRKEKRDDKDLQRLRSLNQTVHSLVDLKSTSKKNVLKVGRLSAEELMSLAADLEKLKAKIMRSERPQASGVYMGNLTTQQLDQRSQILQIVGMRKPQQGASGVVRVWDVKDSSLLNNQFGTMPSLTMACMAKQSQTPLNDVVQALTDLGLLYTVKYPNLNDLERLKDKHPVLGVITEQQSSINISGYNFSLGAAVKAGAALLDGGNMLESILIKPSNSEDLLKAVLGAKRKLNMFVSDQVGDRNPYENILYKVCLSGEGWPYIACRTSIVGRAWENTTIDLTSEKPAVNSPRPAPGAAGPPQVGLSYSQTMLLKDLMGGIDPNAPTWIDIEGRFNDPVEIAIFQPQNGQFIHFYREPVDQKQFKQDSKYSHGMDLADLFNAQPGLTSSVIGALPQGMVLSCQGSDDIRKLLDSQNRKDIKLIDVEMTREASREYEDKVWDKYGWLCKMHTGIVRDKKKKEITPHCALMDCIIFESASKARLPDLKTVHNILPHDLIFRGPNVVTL

Tested on in one assay: not listed separately
Put plainly: qHTS for Inhibitors of the Functional Ribonucleoprotein Complex (vRNP) of Lymphocytic Choriomeningitis Arenaviruses (LCMV): Viability assay - alamar blue signal for LCMV Primary Screen (AID 1347085; calls by dose curve; tested in HEK293 reporter line; also: nearly all actives have a fitted effect of over 80% in size). The following applies: alamar blue viability counter-screen, LCMV vRNP screen cells; series mostly up to 57.5 µM. A general note: Quantitative high-throughput screening tests each substance at several concentrations.
For the compound `CCCCCCCCCCCCCCCC(=O)OC(CO)CO`, the Potency result is “inactive”.
On the same count and under the same terms, with `C[C@H]([C@@H](N)C(=O)N[C@@H](C(=O)O)[C@@H]1O[C@H](n2ccc(=O)[nH]c2=O)[C@@H](O)[C@H]1O)[C@@H](O)c1ccc(O)cn1` the entry was “inactive”; with `CC(C)CC[C@@H](O)[C@](C)(O)C1CC[C@@]2(O)C3=CC(=O)[C@@H]4C[C@@H](O)[C@@H](O)C[C@]4(C)C3CC[C@]12C` (stereo not given in full), “inactive”.
As to `OC(c1cc(C(F)(F)F)nc2c(C(F)(F)F)cccc12)C1CCCCN1` (stereo not given), the Potency entry was “inactive”.
On the same count and under the same terms, with `COc1cc2c(cc1CC=C(C)C)C(=O)C[C@@H](c1ccc(O)cc1)O2` the entry was “inactive”; with `CC1=CCC[C@@H]2[C@@](C)(CC/C(C)=C/C(=O)O)[C@H](C)CC[C@@]12C`, “inactive”.
On the same count and under the same terms, as for `Cc1c[nH]c(C=C2C(=O)Nc3ccccc32)c1CCC(=O)O`, the entry is “inactive”.
On the same count and under the same terms, with `CC(=O)OC[C@H]1O[C@@H](O[C@H]2C[C@]3(C)C(C[C@@H](O)C4C([C@]5(C)CC[C@@H](C(C)(C)O)O5)CC[C@]43C)[C@@]3(C)CC[C@H](O)C(C)(C)C23)[C@H](O[C@@H]2O[C@@H](C)[C@H](O)[C@@H](O)[C@H]2O)[C@@H](O)[C@@H]1O` (stereo not given in full) the entry was “inactive”.
Turning to `CC(C)=CCCC(C)CC(=O)O` (stereo not given), the Potency entry was “inactive”.
The same measure, in the same setting: as for `CC(C)=CCCC(C)CC=O` (stereo not given), the entry is “inactive”.
Same read-out and setting: with `CC(=O)C1CCC2C3CCC4=CC(=O)C=CC4(C)C3C(=O)CC12C` (stereo not given) the entry was “inactive”; with `CC1(C)CCC[C@]2(C)[C@H]3Cc4cc(O)ccc4O[C@]3(C)CC[C@@H]12`, “inactive”.
On the same count and under the same terms, as for `C[C@@H]1[C@H](C)CC[C@]2(C(=O)O)CC[C@]3(C)C(=CC[C@@H]4[C@@]5(C)C[C@@H](O)[C@H](O)[C@@](C)(CO)[C@H]5CC[C@]43C)[C@@H]12`, the entry is “inactive”; as for `CC(C)CC(=O)OC(C)(C)[C@@H]1Cc2c(ccc3ccc(=O)oc23)O1`, “inactive”; as for `CCC(=O)O[C@]1(C(=O)CO)CC[C@H]2[C@@H]3CCC4=CC(=O)CC[C@]4(C)[C@@H]3CC[C@@]21C`, “inactive”.
Take `COc1cc(CCc2ccccc2)c(C(=O)O)c(O)c1C/C=C(/C)CCC=C(C)C`: the Potency result is “inactive”.
The same measure, in the same setting: as for `CC12CCC(=O)C=C1CCC1C2C(O)CC2(C)C(O)CCC12` (stereo not given), the entry is “inactive”; as for `CC(=O)O[C@H]1CC[C@@]2(C)[C@H](C1)C(=O)C[C@H]1[C@@H]3CC[C@@H]4[C@@H](CN5C[C@@H](C)CC[C@H]5[C@@]4(C)O)[C@@H]3C[C@@H]12`, “inactive”.
Consider `c1coc(Cn2cccc2)c1`, for which the Potency result is “inactive”.
On the same count and under the same terms, as for `CC1=CCC(C(C)C)C=C1` (stereo not given), the entry is “inactive”; as for `O=CCCc1ccccc1`, “inactive”.
Take `C[C@H]1OC(=O)CC[C@@H]2[C@]1(C)CCC1[C@@]2(C)CC[C@@]2(C)C3CC(C)(C)CC[C@]3(CO)CC[C@]12C` (stereo not given in full): the Potency entry is “inactive”.
Same read-out and setting: with `CC(=O)OCC(=O)[C@@]1(O)CC[C@H]2[C@@H]3CCC4=CC(=O)CC[C@]4(C)[C@@H]3C(=O)C[C@@]21C` the entry was “inactive”.
The same measure, in the same setting: with `OC[C@H]1O[C@H](OCc2ccccc2)[C@H](O[C@@H]2OC[C@@H](O)[C@H](O)[C@H]2O)[C@@H](O)[C@@H]1O` the entry was “inactive”.
Consider `CCC(CC)C(=O)O`, for which the Potency entry was “inactive”.
Same read-out and setting: as for `CC(=O)C1CCC2(O)C3CCC4=CC(=O)CCC4(C)C3CCC12C` (stereo not given), the entry is “inactive”; as for `CCCCCCOC(=O)CCCCC`, “inactive”.
In the case of `NC1(C(=O)N[C@@H](CCO)c2ccc(Cl)cc2)CCN(c2ncnc3[nH]ccc23)CC1`, the Potency was 0.611 µM (active).
The same measure, in the same setting: as for `C[C@@H]1O[C@@H](O[C@H]2[C@H](O)[C@@H](O)[C@H](Oc3c(-c4ccc(O)c(O)c4)oc4cc(O)cc(O)c4c3=O)O[C@@H]2CO)[C@H](O)[C@H](O)[C@H]1O`, the entry is “inactive”; as for `COc1ccc(C(C)=O)cc1`, “inactive”.
On the same count and under the same terms, with `CC1(C)C=C2[C@H]3CC[C@@H]4[C@@]5(C)CCC(=O)C(C)(C)[C@@H]5CC[C@@]4(C)[C@]3(C)CC[C@@]2(C(=O)O)CC1` the entry was “inactive”; with `COC(=O)C=CC(=O)OC`, 3.06 µM (active); with `CC1CCC(C(C)(C)S)C(=O)C1` (stereo not given), “inactive”.
Still for that read-out and setting: with `CC1=CC(=O)CCC1` the entry was “inactive”; with `O=C(OCCc1ccccc1)c1ccccc1`, “inactive”.
Regarding `CC(=O)NCC(=O)N1[C@H]2CC[C@H]1c1cc(Nc3ncc(C(F)(F)F)c(NC4CCC4)n3)ccc12`, the Potency was 9.68 µM (active).
On the same count and under the same terms, as for `COc1ccc2c(c1)CC1c3c(cc4c(c3-2)OCO4)CC[N+]1(C)[O-]` (stereo not given), the entry is “inactive”; as for `CC1(C)CC[C@]2(C(=O)O)[C@H](O)C[C@]3(C)C(=CCC4[C@@]5(C)C[C@H](O)[C@H](O)[C@@](C)(CO)C5CC[C@]43C)[C@@H]2C1` (stereo not given in full), “inactive”; as for `COC(=O)CC(C)CCC=C(C)C` (stereo not given), “inactive”.
Still for that read-out and setting: with `CC1(C)OC(=O)C=C[C@]2(C)[C@H]3CC[C@@]4(C)[C@H](c5ccoc5)OC(=O)[C@H]5O[C@]54[C@]3(C)C(=O)C[C@@H]12` the entry was “inactive”.

Another assay has as its target Nucleoprotein (Lymphocytic choriomeningitis virus (strain Armstrong)) (UniProt P09992). Put plainly: qHTS for Inhibitors of the Functional Ribonucleoprotein Complex (vRNP) of Lymphocytic Choriomeningitis Arenaviruses (LCMV): LCMV Primary Screen - GLuc reporter signal (AID 1347086). Also: nearly all actives have a fitted effect of over 70% in size. To be noted: LCMV minigenome vRNP cell assay, Gaussia luciferase reporter; series mostly up to 57.5 µM.
`CCCCCCCCCCCCCCCC(=O)OC(CO)CO`: the Potency result was “inactive”.
The same measure, in the same setting: with `C[C@H]([C@@H](N)C(=O)N[C@@H](C(=O)O)[C@@H]1O[C@H](n2ccc(=O)[nH]c2=O)[C@@H](O)[C@H]1O)[C@@H](O)c1ccc(O)cn1` the entry was “inactive”; with `CC(C)CC[C@@H](O)[C@](C)(O)C1CC[C@@]2(O)C3=CC(=O)[C@@H]4C[C@@H](O)[C@@H](O)C[C@]4(C)C3CC[C@]12C` (stereo not given in full), “inactive”.
On the same count and under the same terms, with `OC(c1cc(C(F)(F)F)nc2c(C(F)(F)F)cccc12)C1CCCCN1` (stereo not given) the entry was “inactive”; with `COc1cc2c(cc1CC=C(C)C)C(=O)C[C@@H](c1ccc(O)cc1)O2`, “inactive”.
The same measure, in the same setting: as for `CC1=CCC[C@@H]2[C@@](C)(CC/C(C)=C/C(=O)O)[C@H](C)CC[C@@]12C`, the entry is “inactive”; as for `Cc1c[nH]c(C=C2C(=O)Nc3ccccc32)c1CCC(=O)O`, “inactive”; as for `CC(=O)OC[C@H]1O[C@@H](O[C@H]2C[C@]3(C)C(C[C@@H](O)C4C([C@]5(C)CC[C@@H](C(C)(C)O)O5)CC[C@]43C)[C@@]3(C)CC[C@H](O)C(C)(C)C23)[C@H](O[C@@H]2O[C@@H](C)[C@H](O)[C@@H](O)[C@H]2O)[C@@H](O)[C@@H]1O` (stereo not given in full), “inactive”.
Turning to `CC(C)=CCCC(C)CC(=O)O` (stereo not given), the Potency entry is “inactive”.
`CC(C)=CCCC(C)CC=O` (stereo not given): the Potency entry is “inactive”.
Still for that read-out and setting: as for `CC(=O)C1CCC2C3CCC4=CC(=O)C=CC4(C)C3C(=O)CC12C` (stereo not given), the entry is “inactive”.
The same measure, in the same setting: with `CC1(C)CCC[C@]2(C)[C@H]3Cc4cc(O)ccc4O[C@]3(C)CC[C@@H]12` the entry was “inactive”; with `C[C@@H]1[C@H](C)CC[C@]2(C(=O)O)CC[C@]3(C)C(=CC[C@@H]4[C@@]5(C)C[C@@H](O)[C@H](O)[C@@](C)(CO)[C@H]5CC[C@]43C)[C@@H]12`, “inactive”.
Turning to `CC(C)CC(=O)OC(C)(C)[C@@H]1Cc2c(ccc3ccc(=O)oc23)O1`, the Potency result is “inactive”.
Same read-out and setting: as for `CCC(=O)O[C@]1(C(=O)CO)CC[C@H]2[C@@H]3CCC4=CC(=O)CC[C@]4(C)[C@@H]3CC[C@@]21C`, the entry is “inactive”; as for `COc1cc(CCc2ccccc2)c(C(=O)O)c(O)c1C/C=C(/C)CCC=C(C)C`, “inactive”; as for `CC12CCC(=O)C=C1CCC1C2C(O)CC2(C)C(O)CCC12` (stereo not given), “inactive”.
Same read-out and setting: as for `CC(=O)O[C@H]1CC[C@@]2(C)[C@H](C1)C(=O)C[C@H]1[C@@H]3CC[C@@H]4[C@@H](CN5C[C@@H](C)CC[C@H]5[C@@]4(C)O)[C@@H]3C[C@@H]12`, the entry is “inactive”.
On the same count and under the same terms, with `c1coc(Cn2cccc2)c1` the entry was “inactive”; with `CC1=CCC(C(C)C)C=C1` (stereo not given), “inactive”; with `O=CCCc1ccccc1`, “inactive”.
Regarding `C[C@H]1OC(=O)CC[C@@H]2[C@]1(C)CCC1[C@@]2(C)CC[C@@]2(C)C3CC(C)(C)CC[C@]3(CO)CC[C@]12C` (stereo not given in full), the Potency entry was “inactive”.
On the same count and under the same terms, with `CC(=O)OCC(=O)[C@@]1(O)CC[C@H]2[C@@H]3CCC4=CC(=O)CC[C@]4(C)[C@@H]3C(=O)C[C@@]21C` the entry was “inactive”; with `OC[C@H]1O[C@H](OCc2ccccc2)[C@H](O[C@@H]2OC[C@@H](O)[C@H](O)[C@H]2O)[C@@H](O)[C@@H]1O`, “inactive”.
`CCC(CC)C(=O)O`: the Potency result is “inactive”.
Still for that read-out and setting: with `CC(=O)C1CCC2(O)C3CCC4=CC(=O)CCC4(C)C3CCC12C` (stereo not given) the entry was “inactive”.
Still for that read-out and setting: with `CCCCCCOC(=O)CCCCC` the entry was “inactive”; with `NC1(C(=O)N[C@@H](CCO)c2ccc(Cl)cc2)CCN(c2ncnc3[nH]ccc23)CC1`, 1.72 µM (active).
Same read-out and setting: with `C[C@@H]1O[C@@H](O[C@H]2[C@H](O)[C@@H](O)[C@H](Oc3c(-c4ccc(O)c(O)c4)oc4cc(O)cc(O)c4c3=O)O[C@@H]2CO)[C@H](O)[C@H](O)[C@H]1O` the entry was “inactive”; with `COc1ccc(C(C)=O)cc1`, “inactive”.
For `CC1(C)C=C2[C@H]3CC[C@@H]4[C@@]5(C)CCC(=O)C(C)(C)[C@@H]5CC[C@@]4(C)[C@]3(C)CC[C@@]2(C(=O)O)CC1`, the Potency entry is “inactive”.
Take `COC(=O)C=CC(=O)OC`: the Potency is 4.85 µM (active).
Same read-out and setting: as for `CC1CCC(C(C)(C)S)C(=O)C1` (stereo not given), the entry is “inactive”; as for `CC1=CC(=O)CCC1`, “inactive”.
Still for that read-out and setting: as for `O=C(OCCc1ccccc1)c1ccccc1`, the entry is “inactive”; as for `CC(=O)NCC(=O)N1[C@H]2CC[C@H]1c1cc(Nc3ncc(C(F)(F)F)c(NC4CCC4)n3)ccc12`, “inactive”.
Same read-out and setting: as for `COc1ccc2c(c1)CC1c3c(cc4c(c3-2)OCO4)CC[N+]1(C)[O-]` (stereo not given), the entry is “inactive”; as for `CC1(C)CC[C@]2(C(=O)O)[C@H](O)C[C@]3(C)C(=CCC4[C@@]5(C)C[C@H](O)[C@H](O)[C@@](C)(CO)C5CC[C@]43C)[C@@H]2C1` (stereo not given in full), “inactive”.
In the case of `COC(=O)CC(C)CCC=C(C)C` (stereo not given), the Potency result was “inactive”.
Still for that read-out and setting: as for `CC1(C)OC(=O)C=C[C@]2(C)[C@H]3CC[C@@]4(C)[C@H](c5ccoc5)OC(=O)[C@H]5O[C@]54[C@]3(C)C(=O)C[C@@H]12`, the entry is “inactive”.
